Our source for the Potency and outcome values is PubChem BioAssay (Tox21).

Several values for one entry are separate records, joined by “and”; a condition that tells them apart may be missing. Equal values may be shown once. Records with an inconclusive call do not appear. More than one record can exist for a structure, and the calls need not agree. Activity calls are given as the source filed them. Unless noted, calls come from the whole dose curve; as a rule, active = well fitted curve in the direction sought with a large enough effect in the repeat runs; inconclusive = weak or mixed curves; inactive = no such curve, though single readings can be large; an effect the other way counts as inactive or inconclusive.

The nature of assay [1]: qHTS assay to identify small molecule that activate the aryl hydrocarbon receptor (AhR) signaling pathway - cell viability counter screen (AID 743086). Note: nearly all actives have a fitted effect of over 45% in size. Note: potency is the fitted concentration of half-maximal effect. The method in brief:
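Cytotoxicity counter screen: CellTiter-Fluor signal (30 min, 37 C) in 4000 HepG2 cells/well carrying the DRE-luciferase reporter, following 24 h compound exposure at 37 C.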

Assay [2] addresses Peroxisome proliferator-activated receptor gamma (Homo sapiens) (UniProt P37231). Description: qHTS assay to identify small molecule agonists of the peroxisome proliferator-activated receptor gamma (PPARg) signaling pathway (AID 743094; active = well fitted activation curve with a large enough effect in the signal ratio in the repeat runs, not every such curve was filed as active; the % refers to the signal ratio). The method in brief:
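Stably transfected HEK293H cells (GeneBLAzer PPARg UAS-bla) were incubated with test substances for 17 h at 37C after a 5 h pre-incubation; beta-lactamase activity was then detected by FRET substrate fluorescence.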

The target is the same in assay [3]. The experiment in a line: qHTS assay to identify small molecule antagonists of the peroxisome proliferator-activated receptor gamma (PPARg) signaling pathway (AID 743191; calls by dose curve; note: nearly all actives have a fitted effect of over 30% in size; note: potency is the fitted concentration of half-maximal effect). The method in brief:
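Beta-lactamase reporter under UAS control in HEK293H PPARg-bla cells; compound treatment 17 h at 37C. Read-out: fluorescence intensity after 1 h room-temperature incubation with LiveBLAzer B/G FRET substrate.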

A short description of assay [4]: qHTS assay to identify small molecule antagonists of the peroxisome proliferator-activated receptor gamma (PPARg) signaling pathway - cell viability counter screen (AID 743194). Note: nearly all actives have a fitted effect of over 55% in size. The method in brief:
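Viability was measured as CellTiter-Glo luminescence in GeneBLAzer PPARg UAS-bla HEK293H cells. These cells had been exposed 17 h at 37 C to compounds together with rosiglitazone at 50 nM final, with the beta-lactamase readout taken in the same wells.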

Assay [5] can be described thus: qHTS assay for small molecule agonists of the antioxidant response element (ARE) signaling pathway (AID 743202; active = well fitted activation curve with a large enough effect in the signal ratio in the repeat runs, not every such curve was filed as active; the % refers to the signal ratio; note: potency is the fitted concentration of half-maximal effect). The method, boiled down:
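Quantitative high-throughput format in HepG2 cells bearing an integrated ARE-beta-lactamase reporter. Compound exposure lasted 16 h at 37 C, and fluorescence was read 2 h after adding LiveBLAzer B/G substrate at room temperature.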

Assay [6] can be described thus: qHTS assay for small molecule agonists of the antioxidant response element (ARE) signaling pathway - cell viability counter screen (AID 743203; calls by dose curve; note: nearly all actives have a fitted effect of over 55% in size; note: potency is the fitted concentration of half-maximal effect). The method in brief:
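Cells (ARE-bla HepG2, 2,000/well) receive DMSO-dissolved compounds after a 5 hrs rest. Plates incubate 16 hrs at 37C/5% CO2. CellTiter-Glo luminescence is then recorded after 30 min at room temperature.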

The nature of assay [7]: qHTS assay for small molecule activators of the heat shock response signaling pathway - cell viability counter screen (AID 743209). Note: nearly all actives have a fitted effect of over 50% in size. The method, boiled down: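 Quantitative HTS format, Tox21 10K library. HeLa cells carrying an HSE-driven beta-lactamase reporter were treated 5 h at 37 C, then assessed for viability by CellTiter-Glo luminescence.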
Assay [8] in a line: qHTS assay for small molecule activators of the heat shock response signaling pathway (AID 743210; active = well fitted activation curve with a large enough effect in the signal ratio in the repeat runs, with a control signal flat, not every such curve was filed as active; the % refers to the signal ratio; note: potency is the fitted concentration of half-maximal effect; for activation: series mostly up to about 63 µM). The method, boiled down:
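HeLa HSE-bla cells, overnight plating; cpd in DMSO 5 h, 37 C; LiveBLAzer B/G FRET substrate 2.5 h RT; fluorescence intensity read.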

Assay [9] has as its target Peroxisome proliferator-activated receptor delta (Homo sapiens) (UniProt Q03181). The experiment in a line: qHTS assay to identify small molecule agonists of the peroxisome proliferator-activated receptor delta (PPARd) signaling pathway (AID 743212; calls by dose curve). The method, boiled down: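 HEK293H PPARd-bla cells; 5 h preincubation 37 C/5% CO2; compound (DMSO) 37 C; LiveBLAzer B/G FRET substrate 2 h RT; fluorescence intensity.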

Assay [10] is described as follows: qHTS assay to identify small molecule antagonists of the peroxisome proliferator-activated receptor delta (PPARd) signaling pathway - cell viability counter screen (AID 743213). Note: nearly all actives have a fitted effect of over 50% in size. The method in brief: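 Viability counter-screen, qHTS format: PPARd-bla HEK293H, L165041 300 nM final, 17 h compound exposure at 37 C, CellTiter-Glo luminescence after 30 min RT.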
Assay [11] addresses Peroxisome proliferator-activated receptor delta (Homo sapiens) (UniProt Q03181). Description: qHTS assay to identify small molecule antagonists of the peroxisome proliferator-activated receptor delta (PPARd) signaling pathway (AID 743215; active = well fitted inhibition curve with a large enough effect in the signal ratio in the repeat runs, not every such curve was filed as active; the % refers to the signal ratio;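 note: cells stimulated with agonist L165041 at 300 nM final during compound exposure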; note: potency is the fitted concentration of half-maximal effect). The method in brief:
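Antagonist-mode beta-lactamase reporter screen: HEK293H cells with UAS-bla under PPARd control, stimulated by 300 nM L165041 (final) alongside test compound for 17 h at 37 C, then FRET fluorescence after 2 h substrate incubation.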

A short description of assay [12]: qHTS assay to identify small molecule agonists of the farnesoid-X-receptor (FXR) signaling pathway - cell viability counter screen (AID 743218). Note: nearly all actives have a fitted effect of over 45% in size. The method in brief: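 In GeneBLAzer FXR-UAS-bla HEK 293T cells, compounds act for 16 h at 37 C. Cell viability is then scored in the reporter wells by CellTiter-Glo, 30 min at RT, luminescence.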
Assay [13] can be described thus: qHTS assay to identify small molecule antagonists of the farnesoid-X-receptor (FXR) signaling pathway - cell viability counter screen (AID 743221; active = well fitted cell-killing curve with a large enough effect in the repeat runs, not every such curve was filed as active; note: nearly all actives have a fitted effect of over 50% in size). The method in brief: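 Compound effects on cell number were measured as CellTiter-Glo luminescence in HEK 293T cells expressing FXR-UAS-bla, after 16 h at 37 C with 50 uM CDCA (final).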
In assay [14] the target is Vitamin D3 receptor (Homo sapiens) (UniProt P11473). Description: qHTS assay to identify small molecule agonists of the vitamin D receptor (VDR) signaling pathway (AID 743222; calls by dose curve). The method in brief: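 Agonist activity measured in VDR-bla reporter cells. Exposure 16 h, 37C, 5% CO2; detection by B/G FRET substrate, 2 h RT.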
The target is the same in assay [15]. Description: qHTS assay to identify small molecule antagonists of the vitamin D receptor (VDR) signaling pathway (AID 743223; active = well fitted inhibition curve with a large enough effect in the signal ratio in the repeat runs, not every such curve was filed as active; the % refers to the signal ratio). The method in brief:
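Beta-lactamase activity in VDR-bla cells is measured by FRET substrate fluorescence (2 h, room temperature) after cells spend 16 h at 37C with test compound and 3 nM final 1alpha,25-dihydroxyvitamin D3.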

A short description of assay [16]: qHTS assay to identify small molecule agonists of the vitamin D receptor (VDR) signaling pathway - cell viability counter screen (AID 743224). Note: nearly all actives have a fitted effect of over 50% in size. Note: potency is the fitted concentration of half-maximal effect. The method in brief:
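VDR-bla cell line, quantitative HTS format; 16 h compound incubation (37C, 5% CO2); ATP-based CellTiter-Glo luminescence measured in the reporter assay wells.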

Assay [17] is described as follows: qHTS assay to identify small molecule antagonists of the vitamin D receptor (VDR) signaling pathway - cell viability counter screen (AID 743225). Note: nearly all actives have a fitted effect of over 50% in size. The method in brief: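 In this counter screen, VDR-bla HEK 293T cells receive test compound plus 3 nM final calcitriol for 16 h at 37C. Room-temperature steps of 2 h with the beta-lactamase substrate, then 30 min with CellTiter-Glo, precede the luminescence read.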

Assay [18] in a line: qHTS assay to identify small molecule agonists of the peroxisome proliferator-activated receptor delta (PPARd) signaling pathway - cell viability counter screen (AID 743211). Note: nearly all actives have a fitted effect of over 55% in size. The method in brief:
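Following 5 h plating at 37 C and 5% CO2, PPARd UAS-bla HEK293H cells took up test compounds for 17 h. Viability was quantified by luminescence 30 min after CellTiter-Glo addition at room temperature.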

For assay [19], the target named is Bile acid receptor (Homo sapiens) (UniProt Q96RI1). Description: qHTS assay to identify small molecule antagonists of the farnesoid-X-receptor (FXR) signaling pathway (AID 743217; active = well fitted inhibition curve with a large enough effect in the signal ratio in the repeat runs, not every such curve was filed as active; the % refers to the signal ratio). The method in brief:
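Beta-lactamase reporter under UAS control in HEK 293T cells; compound exposure 16 h at 37 °C in the presence of chenodeoxycholic acid (50 uM final); signal from B/G FRET substrate after 2 h at room temperature.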

The target is the same in assay [20]. Description: qHTS assay to identify small molecule agonists of the farnesoid-X-receptor (FXR) signaling pathway (AID 743220; active = well fitted activation curve with a large enough effect in the signal ratio in the repeat runs, not every such curve was filed as active; the % refers to the signal ratio). The method in brief: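 Beta-lactamase reporter under UAS control in GeneBLAzer FXR HEK 293T cells (5000/well) measured with LiveBLAzer FRET substrate after 2 h at room temperature. Compound exposure lasted 16 h at 37C.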

Chain of Peroxisome proliferator-activated receptor gamma (Homo sapiens) (P37231 whole entry, looked up): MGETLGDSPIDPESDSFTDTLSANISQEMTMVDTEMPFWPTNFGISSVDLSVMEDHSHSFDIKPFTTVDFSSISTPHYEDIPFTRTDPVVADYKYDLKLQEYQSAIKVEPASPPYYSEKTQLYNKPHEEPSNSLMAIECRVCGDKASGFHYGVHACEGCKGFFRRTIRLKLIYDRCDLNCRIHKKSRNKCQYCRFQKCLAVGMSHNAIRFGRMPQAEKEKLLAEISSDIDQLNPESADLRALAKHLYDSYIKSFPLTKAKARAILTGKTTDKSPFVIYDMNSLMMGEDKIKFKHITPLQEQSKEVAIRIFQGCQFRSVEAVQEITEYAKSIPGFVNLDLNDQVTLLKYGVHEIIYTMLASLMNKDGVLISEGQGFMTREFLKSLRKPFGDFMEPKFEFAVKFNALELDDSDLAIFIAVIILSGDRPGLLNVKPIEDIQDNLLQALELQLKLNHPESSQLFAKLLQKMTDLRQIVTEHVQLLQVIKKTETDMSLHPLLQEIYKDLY
Chain of Peroxisome proliferator-activated receptor delta (Homo sapiens) (Q03181 whole entry, looked up): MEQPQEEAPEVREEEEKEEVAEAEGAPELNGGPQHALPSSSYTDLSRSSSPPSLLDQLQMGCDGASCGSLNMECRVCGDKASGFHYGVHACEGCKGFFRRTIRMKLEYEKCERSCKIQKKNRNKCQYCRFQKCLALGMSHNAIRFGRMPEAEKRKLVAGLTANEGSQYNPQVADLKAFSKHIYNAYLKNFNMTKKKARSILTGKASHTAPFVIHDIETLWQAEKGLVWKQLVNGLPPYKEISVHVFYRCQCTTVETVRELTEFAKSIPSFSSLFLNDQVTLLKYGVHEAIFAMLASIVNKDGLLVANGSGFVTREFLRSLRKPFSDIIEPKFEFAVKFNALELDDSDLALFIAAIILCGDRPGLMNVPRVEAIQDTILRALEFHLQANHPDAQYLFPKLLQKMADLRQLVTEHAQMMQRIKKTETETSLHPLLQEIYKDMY
Chain of Bile acid receptor (Homo sapiens) (Q96RI1 whole entry, looked up): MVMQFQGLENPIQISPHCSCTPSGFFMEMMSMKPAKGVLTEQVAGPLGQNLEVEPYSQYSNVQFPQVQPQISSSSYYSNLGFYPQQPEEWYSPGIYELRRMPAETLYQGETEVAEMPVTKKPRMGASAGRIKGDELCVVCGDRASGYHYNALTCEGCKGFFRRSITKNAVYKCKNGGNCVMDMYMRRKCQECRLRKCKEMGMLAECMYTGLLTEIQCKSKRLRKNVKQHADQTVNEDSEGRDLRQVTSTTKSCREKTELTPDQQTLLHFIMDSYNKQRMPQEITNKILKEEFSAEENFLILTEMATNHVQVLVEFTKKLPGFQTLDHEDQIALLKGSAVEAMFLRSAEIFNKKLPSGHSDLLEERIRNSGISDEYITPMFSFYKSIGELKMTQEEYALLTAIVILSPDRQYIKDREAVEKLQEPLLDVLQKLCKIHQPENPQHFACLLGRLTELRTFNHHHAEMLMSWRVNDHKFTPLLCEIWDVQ
Chain of Vitamin D3 receptor (Homo sapiens) (P11473 whole entry, looked up): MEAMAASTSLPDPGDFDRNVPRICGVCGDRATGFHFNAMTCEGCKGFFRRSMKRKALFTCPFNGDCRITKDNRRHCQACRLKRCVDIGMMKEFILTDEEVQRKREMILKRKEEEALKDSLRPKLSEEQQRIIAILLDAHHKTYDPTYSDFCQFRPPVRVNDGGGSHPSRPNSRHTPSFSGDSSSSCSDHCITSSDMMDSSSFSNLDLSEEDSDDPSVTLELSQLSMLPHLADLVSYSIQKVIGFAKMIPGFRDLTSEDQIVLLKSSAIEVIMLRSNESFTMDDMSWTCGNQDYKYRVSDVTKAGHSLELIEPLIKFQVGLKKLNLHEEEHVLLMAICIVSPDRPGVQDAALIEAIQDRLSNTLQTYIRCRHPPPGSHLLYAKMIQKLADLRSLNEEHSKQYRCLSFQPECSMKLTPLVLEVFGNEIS

Take `OC(CCl)CCl`: the Potency result in [1], in [2], in [3], in assay [4], in assay [5] and in assay [6] was “inactive” in each case. For the same compound, the Potency result in [7], in assay [8], in [10], in assay [11], in assay [12] and in assay [13] was “inactive” each time. In addition, the Potency entry in assay [16] is “inactive”. In addition, the compound was classed as inactive in assay [9], in [14] and in assay [15].
Regarding `O=S(=O)(O)c1ccc(O)cc1`, the Potency result in assay [1], in [2], in [3], in assay [4], in [5] and in assay [6] was “inactive” each time. In addition, the Potency result in assay [7], in [8], in [10], in assay [11], in assay [12] and in [13] was “inactive” each time. For the same compound, the Potency result in [16] and in [17] was “inactive” each time. Further, the compound was called inactive in assay [9], in assay [14] and in assay [15].
In the case of `NNc1ccc(C(=O)O)cc1`, the Potency entry in assay [1], in assay [2], in [3], in assay [4], in [5] and in assay [6] was “inactive” throughout. Moreover, the Potency entry in assay [7], in assay [8], in [18], in assay [10], in assay [11] and in [12] was “inactive” throughout. Moreover, the Potency result in assay [13], in assay [16] and in [17] was “inactive” throughout. Further, the call in [9], in [14] and in assay [15] was inactive.
For `COc1cccc2c1C(=O)c1c(O)c3c(c(O)c1C2=O)C[C@@](O)(C(=O)CO)C[C@@H]3O[C@H]1C[C@H](N)[C@H](O)[C@H](C)O1`, the Potency entry in assay [1] is “inactive and 3.85 µM (active)”; in assay [3] it was 2.37 µM (active); in [5] it was 0.266 µM (active); in assay [6], 13.7 µM (active) and 5.31 µM (active); in assay [11], 1.55 µM (active) and 2.98 µM (active). Besides, the Potency result in assay [2], in [4], in assay [18], in assay [10], in assay [12] and in assay [13] was “inactive” in each case. The Potency entry in [16] and in assay [17] was “inactive” throughout.
In the case of `CCC(C)OC(=O)c1ccc(O)cc1` (stereo not given), the Potency entry in assay [1], in assay [2], in [3], in [4], in assay [5] and in assay [6] was “inactive” in each case. Also, the Potency entry in assay [7], in assay [8], in [18], in assay [10], in assay [11] and in assay [12] was “inactive” each time. The Potency result in [13] and in [16] was “inactive” throughout. Further, the call in [9], in assay [14] and in assay [15] was inactive.
As to `S=C(NC1CCCCC1)NC1CCCCC1`, the Potency result in assay [1] is “inactive and 17.2 µM (active)”; in assay [5], 34.4 µM (active); in assay [8], 9.23 µM (active) and 13.8 µM (active); in [16], 24.5 µM (active). The Potency entry in assay [2], in [3], in assay [4], in assay [6], in assay [12] and in assay [13] was “inactive” throughout. For the same compound, the Potency entry in assay [17] is “inactive”. Further, the compound was called inactive in [9], in assay [14] and in assay [15].
For the compound `CCCCOCCOCCOCCO`, the Potency entry in assay [1], in assay [2], in [3], in [4], in assay [5] and in assay [6] was “inactive” throughout. The Potency result in [7], in [8], in assay [18], in [10], in assay [11] and in [12] was “inactive” in each case. The Potency entry in [13] and in [16] was “inactive” in each case. Also, the outcome in assay [9], in [14] and in assay [15] was inactive.
`CCC(C)(O)CCCC(C)C` (stereo not given): the Potency entry in assay [1], in [2], in assay [3], in [4], in assay [5] and in assay [6] was “inactive” in each case. Also, the Potency result in assay [7], in [8], in assay [18], in assay [10], in assay [11] and in assay [19] was “inactive” throughout. Besides, the Potency result in [12], in [13], in [16] and in [17] was “inactive” each time. Besides, the outcome in assay [9] and in assay [20] was inactive.
